Bioassay records deposited in PubChem by National Center for Advancing Translational Sciences (NCATS).
IP6K1 inh: blocks human inositol hexakisphosphate kinase 1. Q92551. IP6K1 kinase, ADP-Glo luminescence, 2 h; stronger effect = lower value. activity change, % (series mostly up to about 58 µM). hit rate 0.81% among 140,000. AID 1645851; in the data active = activity change below about -25%; note: % is set by controls: 0 for no effect and ±100 for the full control effect
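ADP-Glo luminescence measures ADP made by human IP6K1 during a 2 h RT reaction with ATP/IP6 (mix at 1.3 mM/130 uM); top library doses 57.5 and 19.1 uM final.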
SNCA expr inhib: SNCA gene expression inhibition; HEK-293 SNCA-luciferase knock-in, luminescence, 24 h; hit rate 0.17% among 140,000; AID 1671194; Potency, µM (top dose mostly 57.2 µM), inactives show at the top dose activity change, negative = inhibition, actives largely listed as inhibitors;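 note: potency is the fitted concentration of half-maximal effect; plate controls were DMSO cells for no effect and cell-free wells for full effect; nearly all actives have a fitted effect of over 45% in size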
KDM5B inhibitor: KDM5B demethylase inhibition; KDM5B demethylase, FDH-coupled NADH fluorescence (FDH is formaldehyde dehydrogenase); AID 1347165; Potency, µM (series often up to 57.7 µM), actives largely listed as inhibitors; Q9UGL1; hit rate 2.6% among 220,000; note: potency is the fitted concentration of half-maximal effect; 0% is about no effect; nearly all actives have a fitted effect of over 70% in size
Target sequence (Q9UGL1 whole entry, looked up): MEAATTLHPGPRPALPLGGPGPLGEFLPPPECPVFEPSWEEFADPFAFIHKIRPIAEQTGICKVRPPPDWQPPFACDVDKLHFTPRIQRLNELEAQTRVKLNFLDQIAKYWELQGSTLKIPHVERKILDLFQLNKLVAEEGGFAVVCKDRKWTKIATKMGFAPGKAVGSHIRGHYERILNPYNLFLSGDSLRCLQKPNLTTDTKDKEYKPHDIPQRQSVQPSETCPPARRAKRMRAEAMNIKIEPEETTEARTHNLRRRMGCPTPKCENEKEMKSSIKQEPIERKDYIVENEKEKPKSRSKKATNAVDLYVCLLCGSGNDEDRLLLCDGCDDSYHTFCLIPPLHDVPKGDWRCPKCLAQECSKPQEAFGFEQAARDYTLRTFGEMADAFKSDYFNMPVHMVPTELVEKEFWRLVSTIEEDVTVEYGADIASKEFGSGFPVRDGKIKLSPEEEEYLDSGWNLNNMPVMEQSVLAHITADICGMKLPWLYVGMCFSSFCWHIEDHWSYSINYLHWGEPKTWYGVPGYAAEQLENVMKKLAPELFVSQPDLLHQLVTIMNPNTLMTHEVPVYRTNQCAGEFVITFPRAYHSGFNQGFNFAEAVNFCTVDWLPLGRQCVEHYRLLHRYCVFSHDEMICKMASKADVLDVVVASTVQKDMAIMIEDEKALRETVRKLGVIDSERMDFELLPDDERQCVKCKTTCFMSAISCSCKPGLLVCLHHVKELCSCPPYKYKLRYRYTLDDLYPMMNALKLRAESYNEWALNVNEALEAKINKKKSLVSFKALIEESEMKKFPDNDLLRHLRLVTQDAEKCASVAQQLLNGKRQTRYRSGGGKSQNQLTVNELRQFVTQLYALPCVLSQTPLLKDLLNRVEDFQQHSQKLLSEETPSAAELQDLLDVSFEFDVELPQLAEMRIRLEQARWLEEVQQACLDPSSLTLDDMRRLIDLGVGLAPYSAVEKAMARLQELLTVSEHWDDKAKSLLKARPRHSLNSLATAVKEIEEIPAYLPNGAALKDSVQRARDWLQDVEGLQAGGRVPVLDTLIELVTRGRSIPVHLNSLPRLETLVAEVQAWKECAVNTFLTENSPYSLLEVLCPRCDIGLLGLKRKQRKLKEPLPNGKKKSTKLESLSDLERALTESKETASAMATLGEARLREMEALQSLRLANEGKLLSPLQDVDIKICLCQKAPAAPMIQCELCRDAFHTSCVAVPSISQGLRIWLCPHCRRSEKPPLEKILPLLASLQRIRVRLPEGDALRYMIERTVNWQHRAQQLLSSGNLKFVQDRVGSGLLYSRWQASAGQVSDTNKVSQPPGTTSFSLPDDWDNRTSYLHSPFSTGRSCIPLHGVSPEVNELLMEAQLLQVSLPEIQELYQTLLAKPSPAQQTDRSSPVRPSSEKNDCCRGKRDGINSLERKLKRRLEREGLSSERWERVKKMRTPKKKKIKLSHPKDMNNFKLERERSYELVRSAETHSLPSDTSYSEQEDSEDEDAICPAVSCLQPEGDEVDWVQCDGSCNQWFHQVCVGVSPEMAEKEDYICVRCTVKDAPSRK
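Inhibition is measured as reduced NADH fluorescence generation from FDH coupling to formaldehyde release. Truncated KDM5BΔAP at 200 nM final acts on H3K4me3 peptide (12.5 µM in substrate mix) in pH 7.5 HEPES buffer with Tween-20, 30 min, room temperature.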
HEK293 viab: counter-screen for SNCA expression inhibitors: cell viability; HEK-293-SNCA-luc viability, GF-AFC fluorescence, 24 h; Potency, µM (top dose mostly 57.1 µM), for the others: top-dose activity change, negative = cytotoxicity, most hits filed as cytotoxic; hit rate 0.12% among 150,000;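 note: potency is the fitted concentration of half-maximal effect; 0% = DMSO-treated cells and -100% = medium-only wells without cells; nearly all actives have a fitted effect of over 30% in size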
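Cytotoxicity counterscreen: after 24 h compound treatment of genome-edited SNCA-luciferase HEK-293 cells, live-cell protease substrate GF-AFC read by fluorescence after 30 min; activity scaled between DMSO (0%) and medium-only (-100%), curves Hill-fitted.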
* marks the source's active call; other numbers are inactive results; i = inactive; u = inconclusive; x = no result shown; ! = not confirmed by another sample; [ ] = remark or other dose. Compounds with a hit are over-represented: about 2.9% of the library has one in this group of screens. Unless noted, calls come from the whole dose curve; as a rule, active = well fitted curve in the direction sought with a large enough effect; inconclusive = small, poorly fitted or top-dose-only effect, or another doubt; inactive = no such curve, though single readings can be large; an effect the other way counts as inactive or inconclusive.

SMILES | IP6K1 inh | SNCA expr inhib | KDM5B inhibitor | HEK293 viab
O=C(NC1CCN(C(=O)N2CC3CC(C2)[C@H]2CCCC(=O)N2C3)CC1)c1ccc2ncccc2c1 (some centres undefined) | 23 | 7% | i | -1%
CNC(=O)c1ccc2cncn2c1 | 2 | 1%[87.6 µM] | 32µM* | -5%[87.6 µM]
COCCNc1nc2c(S(=O)(=O)c3ccccc3)nnn2c2ccccc12 | -14 | -1% | i | 1%
CC1=C[C@@H](CNCc2ccccc2F)[C@H](C(C)C)C[C@H]1Cc1nc2c(C)cccc2[nH]1 | 0 | u | i | u
Cc1cc(C)n(C(C)CC(=O)Nc2ccc(C)c(F)c2)n1 (centres undefined) | -6 | 10% | i | 7%
Cn1cc(CN2Cc3c(cc(N4CCOCC4)nc3-c3cccnc3)C2=O)cn1 | 16 | 7%[87.6 µM] | 35µM* | 4%[87.6 µM]
Fc1cc(Nc2cnc3ccc(-c4ccccc4)nn23)cc(N2CCOCC2)c1 | 5 | 2%[87.6 µM] | i | -22%[87.6 µM]
CCn1ccnc1C1CCN(C(=O)Cn2cccnc2=O)CC1 | -1 | 10% | u | -4%
CCCCS(=O)(=O)N1CCc2n[nH]c(=O)n2CC1 | -13 | -7% | 20µM* | -1%
COCC(=O)N1C[C@H](NC(=O)c2nc3ccccc3n(C)c2=O)[C@@H](C2CC2)C1 | -2 | -21% | 22µM* | 10%
COc1ccc(-c2ccc3c(c2)C(=O)N2CC[C@H](NC(=O)C4CCCC4)[C@H]2C(=O)N3)cc1 | -8 | 22%[87.6 µM] | u | 0%[87.6 µM]
COc1cccc([C@H]2CN(C(=O)c3c(C)nn4c(C)cc(C)nc34)C[C@@H]2N)c1 | -11 | 2% | 28µM* | 0%
O=C(Cc1ccc2c(c1)OCO2)N1CCNc2cnc(Nc3cccc(C(F)(F)F)c3)nc2C1 | -9 | u | 14µM* | -5%
CC(C)c1noc(-c2cccn3c(CNC(=O)c4cc(F)ccc4Cl)nnc23)n1 | 1 | 5% | 22µM* | -15%
O=S(=O)(c1cccs1)N1CCCC2(C1)Nc1cccnc1NC2=NC1CCCC1 (centres undefined) | 14 | -7% | 11µM* | -21%
CC(=O)NCC(=O)N1Cc2ccccc2CC2(CCCN(CC3CCNC3)C2)C1 (centres undefined) | 7 | 5% | u | 4%
COC1CCCN(c2ncccc2-c2cc(-c3ccccc3)nc3c(C)noc23)C1 (centres undefined) | 1 | -7%[87.6 µM] | 40µM* | u
CCN(CC)C(=O)C1=C(C)N=C2SC=C(CC(=O)NCc3ccccc3)N2C1c1ccccc1F (centres undefined) | 8 | 7% | u | -1%
Cc1ccc2[nH]c(CN3CC[C@H]4NCCC[C@]4(CO)C3)cc(=O)c2c1 | 7 | -1% | 13µM* | -6%
COc1cc(=O)n2c(c1C(=O)NCc1ccc(F)cc1Cl)CCCC2 | -14 | -19% | i | -5%
COc1cccc(-c2ccc(C(=O)NCCCn3ccnc3C(C)C)cn2)c1 | 23 | 19% | 28µM* | 2%
CCCNC(=O)[C@H]1O[C@H]1C(=O)N[C@H](C(=O)N1CCC[C@@H]1C(=O)OC)C(C)CC (some centres undefined) | x | u | x | 22µM*
Cc1noc(-c2cccs2)c1C(=O)NC(C)c1ccccc1 (centres undefined) | 4 | -27% | 25µM* | 5%
CCOc1ccccc1C(=O)NCc1nnc2c(-c3nc(C4CC4)no3)cccn12 | 3 | 9% | i | -5%
Cc1nc(N2CCC(NC(=O)c3cc4ccccc4[nH]3)CC2)cc(C(F)(F)F)n1 | 10 | 5% | u | -6%
SMILES | IP6K1 inh | SNCA expr inhib | KDM5B inhibitor | HEK293 viab
COc1cncc(N2CC3(COCC(=O)N(Cc4cccc(OC(F)(F)F)c4)C3)C2)c1 | 4 | 13%[87.6 µM] | 28µM* | -6%[87.6 µM]
COc1cc(Br)c(C#N)cc1OC | x | x | i | x
O=C(NCc1cccnc1)c1cccnc1N1CC2CC(C1)[C@H]1CCCC(=O)N1C2 (some centres undefined) | 11 | -17% | 28µM* | 2%
Cc1cc(C)c(C)c(S(=O)(=O)NC2CCN(c3ccc(=O)n(CC4CC4)n3)CC2)c1C | -4 | u | 35µM* | -14%
CCc1cc(NCC(c2ccc(C)o2)N2CCOCC2)n2nccc2n1 (centres undefined) | 7 | -2% | 32µM* | 4%
O=C(CCNc1c(-c2cccc(F)c2)nc2cnccn12)NCc1ccc(Cl)cc1 | 5 | 5% | 28µM* | u
CNC1[C@H](O)C(O[C@@H]2C(O)C(O[C@H]3O[C@H]([C@@H](C)NC)CC[C@H]3N)[C@@H](N)C[C@H]2N)OC[C@]1(C)O (some centres undefined) | x | 20% | x | -5%
Cc1cccc(NC(=O)CSc2nnc(CC3CCS(=O)(=O)C3)n2C)c1 (centres undefined) | x | x | i | x
COc1ccc(-c2ncc3c(n2)OCCN(c2ccccc2)C3=O)cc1F | 16 | -19%[87.6 µM] | 28µM* | -3%[87.6 µM]
COc1cccc(C(=O)N[C@H]2[C@H](O)[C@H](O)C[C@@H]2c2ccc(N3CCOCC3)nc2)c1 | -6 | 24%[87.6 µM] | 35µM* | 4%[87.6 µM]
COc1ccc2c(C)c(C(=O)NCc3nc(-c4ncccn4)no3)oc2c1 | 12 | 1% | i | -2%
N#Cc1cc(CN2CCC(Nc3ncnc4sc(Cl)cc34)CC2)ccc1F | 0 | x | x | -31%
COCCNc1ncccc1-c1noc([C@@H]2CCCN2Cc2ccc(C(=O)O)cc2)n1 | 11 | 15%[87.6 µM] | 35µM* | 2%[87.6 µM]
COc1cccc(CN2CC[C@@H](CO)N(C)c3nc(C)ccc3C2)c1 | -1 | 19%[87.6 µM] | 35µM* | -7%[87.6 µM]
O=C(NCc1nnc2c(-c3nc(C4CC4)no3)cccn12)c1cc(F)ccc1Cl | -7 | -29% | 28µM* | 5%
CCc1ccccc1NC(=O)N1CCN(Cc2ccc(Cl)s2)CC1 | x | x | i | x
CCc1ccc(-c2cc(C(F)(F)F)on2)cc1S(=O)(=O)Nc1ccc2c(c1)OCCO2 | x | x | i | x
COc1cccc(C(=O)NC2CCCN(Cc3cccc(-c4ccc(C)c(Cl)c4)c3)C2)c1 (centres undefined) | -2 | -15% | x | -3%
OCCC1CCN(c2ccc(-c3nc(CCCc4ccccc4)no3)cn2)CC1 | -1 | 42% | i | -4%
O=C(CS(=O)(=O)c1ccc2ccccc2c1)c1ccc(Br)cc1 | x | x | i | x
CCCOc1nccnc1NC1CCN(C(=O)c2cccnc2)CC1 | -5 | 14% | 28µM* | 3%
O=C(O)CCCC(=O)N[C@H]1CO[C@H]2[C@@H]1OC[C@@H]2Nc1nccc(-c2ccc(-c3ccccc3)cc2)n1 | 7 | 19% | 32µM* | 9%
CCCCNC(=O)c1nnn2cc(-c3ccc(Cl)cc3)[nH]c(=O)c12 | -3 | -15% | 8.9µM* | 18%
C=CCO[C@@H]1CCN2C(=O)c3cc(-c4ccc(OC)cc4)ccc3NC(=O)[C@H]12 | -17 | 3%[87.6 µM] | 35µM* | -2%[87.6 µM]
NCCC(=O)NC1CCCc2c1cnn2-c1ccc(F)cc1F (centres undefined) | 5 | u | u | -1%
COCCNc1ncc(-c2ccc(OC)cc2)c2c1OCC2 | -11 | 95%[87.6 µM] | 35µM* | -12%[87.6 µM]
COCCCn1c(C)cc(C(=O)N2CCCC(c3[nH]ccc3C(N)=O)C2)c1C (centres undefined) | 14 | u | 18µM* | 11%[12.5 µM]
